{"source": "PubChem BioAssay (NCATS)", "note": "Inconclusive results are not listed. Unmarked numbers belong to inactive results. Calls come from the whole dose curve; as a rule, active = well fitted cell-killing curve with a large enough effect; inconclusive = small, poorly fitted or top-dose-only effect; inactive = no such curve, though single readings can be large or run the other way. % is set by controls: 0 for no effect and ±100 for the full control effect."}
{"assay": "qHTS of pediatric cancer cell lines to identify multiple opportunities for drug repurposing: Primary screen for Rh30 cells (AID 1347107); note: nearly all actives have a fitted effect of over 75% in size", "conditions": "Rh30 rhabdomyosarcoma viability, CellTiter-Glo luminescence, 48 h; series mostly up to 46 µM; activity change, negative = cytotoxic: at the top concentration", "description": "Drug repurposing or repositioning has been offered as a strategy for drug development in oncology programs. This approach has special potential for childhood cancers and other rare or orphan diseases, where the expected return on new drug development has been a disincentive to pharmaceuticals.\nIn this project we exploit the poly-pharmacology of drugs to discover new indications via phenotypic screening of a panel of 19 well-characterized cell lines derived from solid tumors seen in children and adolescents. The goal is to identify approved drugs with previously unrecognized anticancer properties that has the potential to reveal new mechanisms and biological processes involved in carcinogenesis or drug resistance. We employed a titration-based paradigm (quantitative high-throughput screening or qHTS), where all compounds were tested at multiple concentrations for their effect on cell viability. Concentration-response curves (CRCs) were derived directly from the primary screen, and both potency and efficacy values were used to identify compounds with robust bioactivity profiles. We screened the NIH Chemical Genomics Center (NCGC) Pharmaceutical Collection (NPC) and Mechanism Interrogation Plate (MIPE) small molecule collections of approved and investigational compounds against these cell lines; and measured metabolically active cells after 48 hours of compound treatment as a proxy for cell viability.\nAssay Submitter: Nathalia J. Martinez, National Center for Advancing Translational Sciences, National Institutes of Health, Rockville, MD, USA; email: natalia.martinez@nih.gov\n[1] Shen, M et al. Quantitative high-throughput phenotypic screening of pediatric cancer cell lines identifies multiple opportunities for drug repurposing. Oncotarget 2017 Dec 19;9(4):4758-4772. PMID 29435139.\nThe cells were obtained from University of North Carolina (UNC), Pediatric Preclinical Testing Program (PPT), and Coriell Institute (CI).\nqHTS cell viability assay:\nCells were assayed in growth media at a density of 500-1,000 cells/well. Five microliters of cells were dispensed into 1,536-well, white, solid-bottom, TC-treated plates (Greiner Bio One) using a multidrop dispenser and incubated at 37 degrees C, 5% CO2, under a humidified atmosphere for 5 hours. Twenty-three nanoliters of compounds and controls (neutral control DMSO or positive control bortezomib at final concentration of 2.3 µM) were subsequently transferred by Kalypsys pintool. For primary screens, the MIPE collection was tested at 11-point dilutions (final concentrations range from 0.78 nM to 46 µM) and the NPC collection at 8-point dilutions (final concentrations range from 0.59 nM to 46 µM). Compounds tested in follow-up screens were assayed at 11-point dilutions. Cells were incubated for 48 hours, followed by addition of 3 µL of CellTiter-Glo (Promega). After a 15 min incubation at room temperature, samples were analyzed for luminescence intensity using a ViewLux High-throughput CCD imager equipped with clear filters."}
{"compound": "N#CSCC(=O)O", "activity change, negative = cytotoxic": "12.4%"}
{"compound": "NS(=O)(=O)c1ccc(N2CCCCS2(=O)=O)cc1", "activity change, negative = cytotoxic": "20.7%"}
{"compound": "CC1c2ccccc2CN1NC(=O)c1ccc(Cl)c(S(N)(=O)=O)c1", "note": "(stereo not given)", "activity change, negative = cytotoxic": "12.8%"}
{"compound": "CC(=O)[C@H]1CC[C@H]2[C@@H]3C=CC4=CC(=O)CC[C@@]4(C)[C@@H]3CC[C@]12C", "activity change, negative = cytotoxic": "3.42%"}
{"compound": "Cc1ccc(-c2ccccc2C#N)cc1", "activity change, negative = cytotoxic": "18.1%"}
{"compound": "C=C(C)C(=O)OCC(O)CO", "note": "(stereo not given)", "activity change, negative = cytotoxic": "13.2%"}
{"compound": "C[N+]1(C)CCC(OC(=O)C(O)(c2ccccc2)C2CCCC2)C1", "note": "(stereo not given)", "activity change, negative = cytotoxic": "17.1%"}
{"compound": "CC(C)(C)CC(=O)OCC(=O)[C@@]1(O)CC[C@H]2[C@@H]3CCC4=CC(=O)C=C[C@]4(C)[C@H]3[C@@H](O)C[C@@]21C", "activity change, negative = cytotoxic": "5.98%"}
{"compound": "O=C1Nc2cc(Cl)ccc2Oc2ccccc21", "activity change, negative = cytotoxic": "7.85%"}
{"compound": "Cc1sccc1Br", "activity change, negative = cytotoxic": "14.9%"}
{"compound": "CCCCC(O)/C=C(C)/C=C/C=C/C(=O)N1CCCC1=O", "note": "(stereo not given)", "activity change, negative = cytotoxic": "28.7%"}
{"compound": "CCOC(=O)N1CCC(Nc2ccc(Cl)cc2N)CC1", "activity change, negative = cytotoxic": "17.4%"}
{"compound": "CN(C)CCOC(c1ccccc1)c1ccc(Br)cc1", "note": "(stereo not given)", "activity change, negative = cytotoxic": "14.1%"}
{"compound": "O=C1CC[C@H](C(=O)N2CCCCC2)N1", "activity change, negative = cytotoxic": "8.79%"}
{"compound": "O=c1[nH]c(=O)n([C@H]2O[C@H](CO)[C@@H](O)[C@@H]2O)cc1/C=C\\Br", "activity change, negative = cytotoxic": "19.8%"}
{"compound": "Cn1cc(S(C)=O)c(=O)c2ccc(F)cc21", "note": "(stereo not given)", "activity change, negative = cytotoxic": "19.9%"}
{"compound": "CC1(C)S[C@@H]2[C@H](NC(=O)C(c3ccccc3)S(=O)(=O)O)C(=O)N2[C@H]1C(=O)O", "note": "(stereo not given in full)", "activity change, negative = cytotoxic": "15.5%"}
{"compound": "O=C(O)[C@H](O)[C@@H](O)[C@H](O[C@@H]1O[C@H](CO)[C@H](O)[C@H](O)[C@H]1O)[C@H](O)CO", "activity change, negative = cytotoxic": "13.5%"}
{"compound": "CCOCCn1c(C2CCN(CCc3ccc(C(C)(C)C(=O)O)cc3)CC2)nc2ccccc21", "activity change, negative = cytotoxic": "9.21%"}
{"compound": "OCc1cccnc1", "activity change, negative = cytotoxic": "20.2%"}
{"compound": "O=C(O)c1ccccc1S", "activity change, negative = cytotoxic": "20.7%"}
{"compound": "O=C(O)C1CCC1", "activity change, negative = cytotoxic": "35.6%"}
{"compound": "CCCCCCn1c(=O)c2c(ncn2C)n(C)c1=O", "activity change, negative = cytotoxic": "23.9%"}
{"compound": "CCCC(=O)c1cc(O)c(O)cc1O", "activity change, negative = cytotoxic": "7.17% [at 92.7 µM]"}
{"compound": "CC(C)C(=O)Nc1cccc(C(F)(F)F)c1", "activity change, negative = cytotoxic": "20.4%"}
{"compound": "CO[C@@H]1[C@@H](OC)[C@H](C)[C@@](O)(CC(=O)O)O[C@H]1[C@H](C)[C@H]1O[C@@]2(CC[C@@](C)([C@H]3CC[C@@](C)([C@@H]4O[C@@H]([C@H]5O[C@](C)(O)[C@H](C)C[C@@H]5C)C[C@@H]4OC4C[C@H](OC)[C@@H](OC)[C@H](C)O4)O3)O2)C[C@H](O)[C@H]1C", "note": "(stereo not given in full)", "activity change, negative = cytotoxic": "-25.1%"}
{"compound": "CCC(CN)=C(c1ccccc1)c1ccccc1", "activity change, negative = cytotoxic": "21.1%"}
{"compound": "CC(C)(c1ccc(O)cc1)c1ccc(O)cc1", "activity change, negative = cytotoxic": "11.5% [at 92.7 µM]"}
{"compound": "C[N+]1(CC2COC(c3ccccc3)(c3ccccc3)O2)CCCCC1", "note": "(stereo not given)", "activity change, negative = cytotoxic": "7.54% [at 16.1 µM]"}
{"compound": "COc1ccc(-n2nc(CCC(=O)N(C)O)cc2-c2ccc(Cl)cc2)cc1", "activity change, negative = cytotoxic": "7.76%"}
{"compound": "CCCCCN(CCCOC)C(=O)C(CCC(=O)O)NC(=O)c1ccc(Cl)c(Cl)c1", "note": "(stereo not given)", "activity change, negative = cytotoxic": "18.6%"}
{"compound": "O=C(c1cc(O)c(O)c(O)c1)c1ccc(O)c(O)c1O", "activity change, negative = cytotoxic": "12.6%"}
{"compound": "C[C@@H]1CCC[C@H](C)N1CCCC(O)(c1ccccc1)c1ccccn1", "note": "(stereo not given in full)", "activity change, negative = cytotoxic": "2.15%"}
{"compound": "CO/N=C(/C(=O)N[C@@H]1C(=O)N2C(C(=O)O)=C(Cn3nnc(C)n3)CS[C@H]12)c1csc(N)n1", "activity change, negative = cytotoxic": "23.2%"}
{"compound": "CC(=O)N(c1onc(C)c1C)S(=O)(=O)c1ccc(N)cc1", "activity change, negative = cytotoxic": "16.9%"}
{"compound": "CC1CCCCN1CCCOC(=O)c1ccc(OC2CCCCC2)cc1", "note": "(stereo not given)", "activity change, negative = cytotoxic": "15.4%"}
{"compound": "Nc1ccc([N+](=O)[O-])c(C(F)(F)F)c1", "activity change, negative = cytotoxic": "22.3%"}
{"compound": "CO[C@]1(NC(=O)CSC(F)F)C(=O)N2C(C(=O)O)=C(CSc3nnnn3CCO)CO[C@H]21", "activity change, negative = cytotoxic": "17.1%"}
{"compound": "CC(C)C[C@H](NC(=O)CNC(=O)[C@H](Cc1ccc(O)cc1)NC(=O)[C@H](CO)NC(=O)[C@H](Cc1c[nH]c2ccccc12)NC(=O)[C@H](Cc1cnc[nH]1)NC(=O)[C@@H]1CCC(=O)N1)C(=O)N[C@@H](CCCN=C(N)N)C(=O)N1CCC[C@H]1C(=O)NCC(N)=O", "note": "(stereo in doubt)", "activity change, negative = cytotoxic": "18.2%"}
{"compound": "CN1CCC(=C2c3ccccc3CCc3cccnc32)CC1", "activity change, negative = cytotoxic": "23.5%"}
